Laboratory results taken from PubChem BioAssay AID2599 (Sanford-Burnham Center for Chemical Genomics, 2010).
Hit rate of the full screen: of about 330,000 compounds, about 5,800 (1.8%) were called active. The entries come from a sample that favours actives as a whole. Unmarked numbers belong to inactive results.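 How the source made its calls: active means inhibition above about 50% at the single tested dose (limit read from the data); inactive means the rest.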

Target: Sentrin-specific protease 6 (Homo sapiens) (UniProt Q9GZR1)
Experiment: SENP6 protease inhibitors, primary screen, biochemical, luminescence, uHTS (AID 2599);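 further: plate controls were DMSO wells with enzyme for no effect and DMSO wells lacking enzyme for full effect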
Conditions: Recombinant SENP6 catalytic domain, aminoluciferin luminescence; at 10 µM; hits give high values

Chain of Sentrin-specific protease 6 (Homo sapiens) (Q9GZR1 628-1112 limits assumed): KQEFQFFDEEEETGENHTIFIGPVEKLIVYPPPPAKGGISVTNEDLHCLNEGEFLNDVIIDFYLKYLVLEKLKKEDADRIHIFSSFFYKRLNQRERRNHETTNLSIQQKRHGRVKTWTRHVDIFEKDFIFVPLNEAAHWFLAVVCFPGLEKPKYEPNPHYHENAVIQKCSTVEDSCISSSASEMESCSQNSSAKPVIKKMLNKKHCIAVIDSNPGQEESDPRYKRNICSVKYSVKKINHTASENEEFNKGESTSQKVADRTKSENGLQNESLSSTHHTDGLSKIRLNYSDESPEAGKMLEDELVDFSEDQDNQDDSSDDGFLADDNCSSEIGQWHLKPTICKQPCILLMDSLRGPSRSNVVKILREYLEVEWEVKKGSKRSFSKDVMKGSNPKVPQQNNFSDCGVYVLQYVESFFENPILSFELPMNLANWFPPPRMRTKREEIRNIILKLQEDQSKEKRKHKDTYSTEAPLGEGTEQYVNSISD

Row | SMILES | inhibition
1 | COc1ccccc1N1CC(O)=C(c2nc3ccccc3s2)C1=N | -18.4%
2 | CCOC(=O)c1cccc(NC(=O)CCOc2ccccc2)c1 | -8.69%
3 | COc1ccc(/C=N/NC(=O)c2ccncc2)cc1CN1CCCc2ccccc21 | -2.09%
4 | O=C1c2ccccc2C(=O)N1CCC#Cc1ccc2cc(C3(O)CCCCC3)oc(=O)c2c1 | -5.78%
5 | Cc1ccc(S(=O)(=O)Nc2nc3ccccc3nc2N2CCc3ccccc3C2)cc1 | 72.3% (active)
6 | CCc1nnc(NC(=O)CSc2nnnn2-c2cccc(C(C)=O)c2)s1 | -12.9%
7 | Cc1ccnc(NC(=O)c2ccoc2C)c1 | 88.3% (active)
8 | O=C(Cc1ccc(F)cc1)N1CCN=C1SCc1cccc([N+](=O)[O-])c1 | 4.91%
9 | O=C(CC(c1ccccc1)c1ccccc1)NCC(O)c1ccc([N+](=O)[O-])cc1 (configuration not stated) | -31.1%
10 | COc1ccc(OC)c(C(c2nnnn2C(C)(C)C)N2CCc3ccccc3C2)c1 (configuration not stated) | -3.29%
11 | CNC(=S)N1N=C(c2ccccc2)CC1c1ccc(Br)cc1 (configuration not stated) | -4.9%
12 | Fc1ccc(COc2cccc(-c3n[nH]c(=S)o3)c2)cc1 | -20.2%
13 | COc1ccc(CN(Cc2ccco2)S(=O)(=O)c2ccc(S(=O)(=O)N3CCCC3)cc2)cc1 | 3.07%
14 | c1ccc(-n2nnnc2NC2CCCCCC2)cc1 | -14.3%
15 | COC(=O)c1ccc(S(=O)(=O)N2CCc3ccccc3C2)cc1 | -14.9%
16 | Cc1cccc(C(=O)OCC(=O)NCC(C)C)c1O | 9.44%
17 | Cc1[nH]n(-c2ccc([N+](=O)[O-])cc2)c(=O)c1C=NCCN1CCN(C(=O)c2ccccc2F)CC1 | 87% (active)
18 | CCC(CO)Oc1cc(NC(=O)c2cccc(F)c2)c2ncn(C(C)C)c2c1 (configuration not stated) | -22.5%
19 | COc1ccc(-c2sc3ccccc3c2-c2ccc(OCCN3CCOCC3)cc2)cc1 | -11.4%
20 | Clc1ccc2nc(CSc3ccccc3)cn2c1 | 72.1% (active)
21 | COc1ccc(/C=C2\SC(=O)N(CCC(=O)NCCCn3ccnc3)C2=O)cc1 | 15.6%

Row | SMILES | inhibition
22 | O=C1CC(c2ccccc2)=NN1c1ccc([N+](=O)[O-])cc1 | 75.3% (active)
23 | COc1cc(SC)ccc1C(=O)Nc1cc(C)ccn1 | 62.6% (active)
24 | Cc1cccc(C)c1Nc1nnc(SCC(=O)Nc2sccc2C#N)s1 | 22.6%
25 | O=C(Nc1cccnc1Cl)c1cc(-c2ccccc2O)on1 | 17.2%
26 | COc1ccc(C(=O)OCC(=O)c2cc(C)n(CC3CCCO3)c2C)cc1[N+](=O)[O-] (configuration not stated) | -1.02%
27 | CSCCC(NC(=O)c1ccco1)C(=O)NCCc1ccc(F)cc1 (configuration not stated) | 5.31%
28 | COc1cc(NC(=S)N2CCCC(C)C2)c(OC)cc1Cl (configuration not stated) | 1.77%
29 | Nc1ccc(-c2nnc(-c3ccc(-c4ccccc4)cc3)o2)cc1 | 53.4% (active)
30 | CCc1ccc(NC(=O)COC(=O)c2cccs2)cc1 | 8.32%
31 | Cc1ccc(-c2cn(S(=O)(=O)c3cccc([N+](=O)[O-])c3)nc2N)cc1 | -7.28%
32 | CCc1cc(C(=O)Nc2nnc(C3CC3)s2)sc1C | -7.34%
33 | O=C(Nc1cccc2ccccc12)c1onc2c1CCCC2 | 84% (active)
34 | O=C(Cc1ccc(S(=O)(=O)N2CCCC2)s1)NC1CCCCCC1 | -13.1%
35 | Cc1ccc2nc(-c3ccc(Br)cc3)cn2c1 | 89.9% (active)
36 | CCOC(=O)c1cccnc1NC(=O)c1ccncc1 | -2.78%
37 | N=c1c2c3c(sc2ncn1CCCN1CCOCC1)CCCCC3 | 3.22%
38 | COc1ccc(Cl)cc1NS(=O)(=O)c1cccc(C(=O)NCC2CCCO2)c1 (configuration not stated) | -6.29%
39 | COc1ccccc1CC(=O)Nc1ccc(F)cc1F | -5.72%
40 | COC(=O)[C@]1(Cc2ccccc2)N[C@H](CN(C)S(=O)(=O)c2ccc(OC(F)(F)F)cc2)[C@@H]2C(=O)N(C)C(=O)[C@@H]21 | 17%
41 | COc1cccc(OCC(O)CNC(=O)c2oc3c(C)c(C)ccc3c2C)c1 (configuration not stated) | 95.6% (active)
42 | CN1CCN(C(=O)/C(=C\c2cccs2)NC(=O)c2cccs2)CC1 | -14.6%

Row | SMILES | inhibition
43 | C/C(=N\NC(=O)CC(C)C)c1c(C(F)(F)F)[nH]n(-c2nc3ccccc3s2)c1=O | 98% (active)
44 | Cc1ccc(C)c(S(=O)(=O)N2CCN(C(=O)Nc3ccccc3)CC2)c1 | -12.7%
45 | CC(C)c1ccccc1OCC(O)CN(CC(O)COc1cccc2ccccc12)C(C)C (configuration not stated) | -38.4%
46 | O=[N+]([O-])c1ccc(N/N=C2/CCCCC2c2ccccn2)c([N+](=O)[O-])c1 (configuration not stated) | -14.2%
47 | CCCCCCSc1ccc(-c2nc3ccc(Cl)cn3c2NCc2ccccc2)cc1 | -0.449%
48 | Cc1ccc(C(=O)Nc2ccc3c(c2)OCCO3)cc1S(=O)(=O)N1CCOCC1 | 7.66%
49 | O=C(CC(O)(C(F)(F)F)C(F)(F)F)Nc1ccc(Cl)c(Cl)c1 | 1.52%
50 | CCCN(CC(=O)Nc1ccccc1OC)C(=O)CCC(=O)c1ccc(F)cc1 | -2.28%
51 | O=C1N/C(=C/c2cccs2)C(=O)N1Cc1ccc(F)cc1 | -6.09%
52 | COc1ccc(C(CC(=O)c2ccccc2)S(=O)(=O)c2ccccc2)cc1 (configuration not stated) | 59.1% (active)
53 | Cc1ccc(C(=O)N/N=C/c2cccc3ccccc23)cn1 | -7.6%
54 | COc1cccc(NC(=O)N2CCC(NC(=O)C(Cc3cccc(C)c3)NC(C)=O)CC2)c1 (configuration not stated) | 20.6%
55 | CC(=O)N1C(C)c2ccccc2C(C)(C)CC12CCCCC2 (configuration not stated) | 5.42%
56 | COc1cccc(NC(=O)Cn2cnc3sc(C)c(S(=O)(=O)N4CCN(C)CC4)c3c2=O)c1 | 10.7%
57 | CCOC(=O)N1CCN(C(=O)COc2ccc3oc4c(c3c2)CCCC4)CC1 | 1.75%
58 | O=C(Nc1ccc(F)cc1)c1cc2c(s1)CCCC2 | 89% (active)
59 | COc1ccc(C(=O)COC(=O)c2ccc([N+](=O)[O-])s2)cc1OC | 38.4%
60 | CNC(=S)Nc1ccc([N+](=O)[O-])cc1 | -24.9%
61 | Cc1coc2cc3oc(=O)c(CCC(=O)O)c(C)c3cc12 | 1.41%
62 | CC(=O)Nc1ccc(OC(=O)COc2ccc(Br)cc2)cc1 | -9.28%
